High-throughput results as filed in PubChem.
NPC1 promoter act = qHTS Assay for NPC1 Promoter Activators; actives 2.4% (n = 320,000); Potency, µM (top dose mostly 9.22 µM), without a hit: top-dose activation, usual class: activators; Huh7 NPC1 promoter luciferase reporter, 24 h; further: % of control where 0% means no effect; nearly all actives have a fitted effect of over 60% in size
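Stably transfected Huh7 (NPC1 promoter→luciferase), 1500 cells/well in Opti-MEM + 10% FBS, 2 h settle, then compound 24 h at 37 °C. Luminescence after 10 min with Amplite reagent.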
FLuc counter = qHTS profiling assay for firefly luciferase inhibitor/activator using purifed enzyme and Km concentrations of substrates (counterscreen for miR-21 project). Potency, µM (series often up to 57.5 µM), without a hit: at the top dose activity change, negative = inhibition, most hits filed as inhibitors. AID 588342, 2011. Luciferin 4-monooxygenase (Photinus pyralis), P08659. actives 6.9% (n = 360,000). purified FLuc, Km substrates, luminescence inhibition;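 further: plate controls were vehicle for no effect and reference inhibitor for full effect; nearly all actives have a fitted effect of over 55% in size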
Target sequence (P08659 whole entry, looked up): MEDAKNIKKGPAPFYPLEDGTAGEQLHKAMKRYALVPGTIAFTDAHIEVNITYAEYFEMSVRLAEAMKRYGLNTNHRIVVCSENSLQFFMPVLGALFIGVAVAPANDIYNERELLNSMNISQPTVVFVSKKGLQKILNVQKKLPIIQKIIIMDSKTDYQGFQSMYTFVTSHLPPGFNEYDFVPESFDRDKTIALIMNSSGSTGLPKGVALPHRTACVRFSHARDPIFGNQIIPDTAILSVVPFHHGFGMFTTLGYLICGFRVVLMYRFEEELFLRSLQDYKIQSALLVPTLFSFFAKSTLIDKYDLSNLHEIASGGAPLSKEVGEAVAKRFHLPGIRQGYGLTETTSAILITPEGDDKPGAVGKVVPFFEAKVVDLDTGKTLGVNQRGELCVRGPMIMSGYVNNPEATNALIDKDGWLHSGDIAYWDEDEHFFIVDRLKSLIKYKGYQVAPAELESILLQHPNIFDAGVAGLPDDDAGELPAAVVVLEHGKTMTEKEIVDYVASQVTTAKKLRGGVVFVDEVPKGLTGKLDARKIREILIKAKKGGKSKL
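Biochemical qHTS of compounds, final roughly 60 µM downward over six points, against 10 nM purified firefly luciferase using Km concentrations of substrates (10 uM D-luciferin, 10 uM ATP) in Tris acetate pH 7.5 buffer; luminescence output.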
ELG1 genotoxic = qHTS screen for small molecules that induce genotoxicity in human embryonic kidney (HEK293T) cells expressing luciferase-tagged ELG1; HEK293T ELG1-luciferase reporter, luminescence, 16 h; Potency, µM (titrated, usually from 46 µM), without a hit: top-dose activity change, positive = activation, actives largely listed as activators; actives 1.3% (n = 330,000); AID 504466, 2011; further: % of control where 0% means no effect; nearly all actives have a fitted effect of over 60% in size
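16 hr compound incubation (37 °C, 5% CO2) of HEK293T cells carrying luciferase-tagged ELG1; luciferase then measured by ONE-Glo luminescence after 30 min at RT.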
SMN2 splice up = qHTS Assay for Enhancers of SMN2 Splice Variant Expression. actives 2.8% (n = 210,000). HEK293 SMN2-luciferase splicing reporter, luminescence, 30-36 h. Potency, µM (doses to about 46.1 µM), without a hit: top-dose activity change, positive = activation, actives largely listed as activators. AID 1458, 2008; further: % of control where 0% means no effect; nearly all actives have a fitted effect of over 55% in size
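HEK293 cells carry an SMN2 […]–luciferase reporter in which exon 7 inclusion puts luciferase in frame. Cells were plated 10-12 h before compound addition, then incubated 30-36 h at 37C. ONE-Glo luminescence was read; sodium butyrate at 4.5 mM final served as control.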
Rab9 promoter act = qHTS Assay for Rab9 Promoter Activators; Huh7 Rab9 promoter-luciferase reporter, luminescence, 24 h; actives 2.8% (n = 320,000); AID 485297, 2010; Potency, µM (top dose mostly 9.22 µM), inactives show top-dose activation, negative = inhibition, most hits filed as activators; further: % of control where 0% means no effect; nearly all actives have a fitted effect of over 60% in size
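Luminescence from Amplite-detected luciferase (10 minutes, ambient) reports Rab9 promoter activation. Before that, stable Rab9-luciferase Huh7 cells (1500/well, reduced-serum OP-MEM I plus 10% FBS) were exposed to compound for 24 hours at 37C.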
ELG1 DNA repair = qHTS screen for small molecules that inhibit ELG1-dependent DNA repair in human embryonic kidney (HEK293T) cells expressing luciferase-tagged ELG1; HEK293T ELG1-luciferase reporter, luminescence, 16 h; DNA damage induced by 5-fluorouridine; Potency, µM (titrated, usually from 46.1 µM), for the others: at the highest dose activity change, negative = inhibition, usual class: inhibitors; actives 2.3% (n = 330,000); further: on the % scale 0 is the no-effect control and ±100 the full control effect; nearly all actives have a fitted effect of over 55% in size
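DMSO vehicle served as the neutral condition. Each well held 2,000 cells given 5-fluorouridine plus compound; after 16 hr at 37 °C/5% CO2, ONE-Glo was added and luciferase measured 30 min later.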
* hit, by the source's call; ? = inconclusive; . = no result given. A selection: hits, their analogues and other compounds. The true share with any hit is near 9.2%. The call rests on the fitted dose curve; in most records, active means well fitted curve in the direction sought with a large enough effect; inconclusive means small, poorly fitted or top-dose-only effect, or another doubt; inactive means no such curve, though single readings can be large; an effect the other way counts as inactive or inconclusive. Potency means the concentration at half of the fitted maximal effect.

SMILES | NPC1 promoter act | FLuc counter | ELG1 genotoxic | SMN2 splice up | Rab9 promoter act | ELG1 DNA repair
O=C(Nc1ccc(Cl)c(Cl)c1)C1C2C=CC3(O2)C1C(=O)N(CCN1CCCCC1)C3C(=O)NC1CCCCC1 (stereo not given) | 2.1% | -1.8% | -3.5% | . | 0.1% | -6.2%
Cc1ccccc1SCC(=O)OCC(=O)NCc1ccccc1 | . | . | -4.4% | . | . | 20.4%
CC(=O)Nc1ccc2nc3c(=O)n(C)c(=O)n(C)c3nc2c1 | -1.2% | -1.2% | 0.0% | . | 0.6% | -0.4%
Cc1ccc(NC(=O)Nc2nc3ccccc3s2)cc1NC(=O)Nc1nc2ccccc2s1 | 14.8% | ? | -6.1% | . | 0.5% | 8.1%
Cc1nccn1CCCN1C(=O)CNC1=S | -2.5% | -1.5% | 1.5% | -2.5% | 0.3% | 6.0%
C#CCOc1nc(Nc2cccc([N+](=O)[O-])c2)nc(OCC#C)n1 | -0.1% | -14.5% | -4.7% | . | -11.3% | 18.3µM*
COc1cc(/C=C2\SC(=O)NC2=O)ccc1Oc1ccc([N+](=O)[O-])cn1 | 8.5% | ? | 0.4% | . | -0.5% | 20.6µM*
CCOC(=O)c1ccc(NC(=O)N2CCCCCC2)cc1 | 1.12µM* | 8.49µM* | 5.8µM* | . | 1.78µM* | ?
CC(C(=O)NCc1ccccc1F)n1ccc2cc(S(=O)(=O)N3CCCC3)ccc21 (stereo not given) | . | -1.1% | . | . | . | .
CCCSc1ncc(Cl)c(C(=O)Nc2c(C(=O)Nc3ccc(C)cc3)oc3ccccc23)n1 | . | 0.1% | . | 8.4% | . | .
COc1c(C)cc(S(=O)(=O)Nc2cccc(-c3ccc(N4CCOCC4)nn3)c2)c(C)c1C | . | 15.1µM* | . | . | . | .
Cc1cc(Cl)ccc1OCC(=O)NCCOc1nc(N2CCOCC2)nc(N2CCOCC2)n1 | -3.3% | 5.5% | 1.9% | -6.9% | 8.2% | 10.3µM*
CN(C)CCNC(=O)c1ccc(-n2c(-c3ccccc3)cc3c2CCCC3)cc1 | . | -9.5% | . | . | . | .
COc1ccc(-c2cc(-c3ccccc3)nc(-c3ccc4c(c3)NC(=O)CO4)c2)cc1 | -2.2% | -15.8% | -2.8% | 6.7% | 1.3% | 23.1µM*
CC(=O)N(C)C1=C(O)c2ccccc2C(=O)C1=O | -2.7% | 2.1% | 2.0% | 0.1% | 1.0% | -1.3%
O=S(=O)(N1CCCCC1)N1CCN(CC(O)COc2ccc3cc(Br)ccc3c2)CC1 (stereo not given) | -6.5% | 0.1% | 0.7% | -53.2% | -12.4% | 13µM*
COc1ccc(-c2csc3ncnc(NCCCO)c23)cc1 | -1.2% | -1.2% | -11.0% | . | 3.2% | 4.61µM*
CCc1c(C)sc(NC(=O)c2cccs2)c1C#N | ? | 7.57µM* | ? | 11.2µM* | ? | ?
COc1ccc(C(=O)CN2C(=O)c3ccccc3C2=O)c(OC)c1 | 23.6% | 15.1µM* | ? | . | ? | ?
O=C(Nc1ccc(C(=O)N2CCCCC2)cc1)Nc1cccc(Cl)c1 | 3.98µM* | 10.7µM* | 13.3% | . | 3.16µM* | ?
CC(C)(C)Nc1nc2ccc([N+](=O)[O-])cc2o1 | 9.5% | -4.5% | -6.2% | . | 12.3% | ?
C=CCS/C(N)=N\N=C\c1c(O)ccc2ccccc12 | -0.5% | 4.78µM* | ? | . | 2.82µM* | ?
CCOC(=O)c1[nH]c2ccc(C)cc2c1NC(=O)CN1CCCCC1 | 1.4% | 0.7% | -7.6% | 4.9% | 1.2% | ?
Cc1ccccc1CNC(=O)c1ccc(Cn2c(SCc3ccccc3)nc3cccnc32)cc1 | . | 2.69µM* | . | . | . | .
CCNS(=O)(=O)c1ccc(NC(=O)Nc2ccc3c(c2)OCO3)cc1 | 13.5% | ? | 8.7% | . | 9.0% | 17.7%
CCOc1ccc(-n2c(SCC(=O)Nc3cc(C)ccc3C)nc3c([nH]c4ccccc43)c2=O)cc1 | . | -1.2% | . | . | . | .
O=C(O)c1cccnc1SCc1cn2cc(Cl)ccc2n1 | -0.1% | ? | 2.1% | . | 11.1% | 14.8%
